In the library only some 2.4% were active in any assay of this set; here they are far more common.
ULK1 inh – human ULK1 kinase inhibition, primary screen; O75385; AlphaScreen Atg13 phosphorylation by ULK1, luminescence; inhibition, % at 5.96 µM; 30,000 compounds, 1.9% hits; in the data active means inhibition above about 43%;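 further: 0% = median of compound wells and 100% = no enzyme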
Target sequence (O75385 whole entry, looked up): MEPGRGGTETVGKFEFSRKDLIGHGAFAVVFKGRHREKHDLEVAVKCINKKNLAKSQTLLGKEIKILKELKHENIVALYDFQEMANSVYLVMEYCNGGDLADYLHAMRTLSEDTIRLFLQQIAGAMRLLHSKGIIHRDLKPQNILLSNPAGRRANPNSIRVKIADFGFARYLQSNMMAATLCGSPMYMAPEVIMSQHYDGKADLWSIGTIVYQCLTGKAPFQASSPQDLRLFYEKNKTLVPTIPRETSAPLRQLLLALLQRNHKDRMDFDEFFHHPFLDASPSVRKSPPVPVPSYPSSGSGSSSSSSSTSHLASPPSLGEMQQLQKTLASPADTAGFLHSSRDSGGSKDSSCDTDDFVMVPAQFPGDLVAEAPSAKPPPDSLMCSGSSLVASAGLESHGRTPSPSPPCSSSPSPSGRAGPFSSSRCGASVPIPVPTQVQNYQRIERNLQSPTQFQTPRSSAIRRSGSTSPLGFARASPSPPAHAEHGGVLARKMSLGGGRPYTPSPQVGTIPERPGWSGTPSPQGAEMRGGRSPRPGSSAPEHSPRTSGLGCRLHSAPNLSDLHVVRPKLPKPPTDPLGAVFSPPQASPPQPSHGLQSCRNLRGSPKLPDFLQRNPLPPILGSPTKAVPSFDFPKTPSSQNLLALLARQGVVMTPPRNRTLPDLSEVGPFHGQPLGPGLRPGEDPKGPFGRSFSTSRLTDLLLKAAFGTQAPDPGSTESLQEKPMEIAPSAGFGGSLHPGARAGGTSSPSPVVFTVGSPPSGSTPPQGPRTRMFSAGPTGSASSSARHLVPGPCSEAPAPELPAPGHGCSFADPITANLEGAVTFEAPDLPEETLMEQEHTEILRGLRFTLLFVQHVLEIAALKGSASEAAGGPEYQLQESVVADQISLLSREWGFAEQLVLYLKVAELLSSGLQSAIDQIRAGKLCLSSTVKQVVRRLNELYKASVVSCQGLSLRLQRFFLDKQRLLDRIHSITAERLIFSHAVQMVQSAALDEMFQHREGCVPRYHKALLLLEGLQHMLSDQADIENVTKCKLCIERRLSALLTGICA
ASK1 primary – inhibitors of human ASK1 kinase; AlphaScreen MKK6 phosphorylation by ASK1, luminescence; inhibition, % at 7.44 µM; 22,000 compounds, 0.99% hits; AID 1159602; in the data active means inhibition above about 35%;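 further: 0% = median of compound wells and 100% = no enzyme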
AlphaScreen intf – interferes with AlphaScreen TruHits signal in ASK1 counter-screen; 220 compounds, 20% hits; shares compounds with ASK1 primary; IC50, µM; AlphaScreen TruHits beads, signal interference counterscreen;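 active means IC50 of 10 µM or lower in the counterscreen; inactive means IC50 above 10 µM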;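 further: loss of AlphaScreen light from TruHits beads alone with no ASK1 enzyme present; potency of signal reduction so a low IC50 flags an assay artifact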
* hit, by the source's call; i = inactive; / = no result given; ! = not confirmed by another sample.

SMILES	ULK1 inh	ASK1 primary	others
COc1cc(C(=O)NCCc2csc(-c3cccc(F)c3)n2)cc(OC)c1OC	-21.9	/
FC(F)(F)c1ccc(Cn2cnc3c(NCCN4CCOCC4)nc(N4CCN(Cc5ccc6c(c5)OCO6)CC4)nc32)cc1	-42.1	6.5
Cc1ccc(-c2ncn(-c3ccc(Nc4ncc(F)c(-c5cnn(C)c5)n4)cc3)n2)cn1	-0.7	17.7
O=C(NNC(=O)C1CCCCC1)c1cccs1	6.7	/
Cc1n[nH]c(C)c1-c1cc(F)cc(-c2ccnc(Nc3ccc(-n4cnc(N5CCOCC5)n4)cc3)n2)c1	13.0	48.5*	AlphaScreen intf=>19.2
O=C1CCCN1CCCNc1nc(Cl)nc2c1ncn2C1CCCCC1	4.6	2.3
Cc1ccc(-c2ncn(-c3ccc(Nc4ncc5cccc(-c6ccc7c(cnn7C)c6)c5n4)cc3)n2)cn1	-4.6	14.1
COc1cc(N2CCOCC2)ccc1Nc1cc(-c2cnn(C)c2)c(Cl)cn1	3.4	-12.4
COc1ccc(CNC(=O)c2ccc3c(c2)CC(c2nc4ccc(-c5ccnc(N)n5)cc4[nH]2)CO3)cc1 (centres undefined)	-32.2	2.4
NC(=O)c1ccc(-c2cc(NCc3cccnc3)nc(N)n2)cc1	24.1	1.8
COc1ccc(CCNc2nc(NC3CCN(Cc4ccccc4)CC3)nc3c2ncn3C2CCCCC2)cc1	9.6	43.4*	AlphaScreen intf=>22.6
COc1cc2nc(Nc3ccc(N4CCOCC4)cc3)nc(NCCCN3CCCC3=O)c2cc1OC	20.7	17.4
O=C(Cc1cccs1)Nc1ccc2sccc2c1	-5.8	/
CCCNc1nc(Nc2ccc(N3CCOCC3)cc2)nc2c1ncn2Cc1ccc(C(F)(F)F)cc1	-2.5	40.2*	AlphaScreen intf=i
CCCNc1nc(N2CCN(c3ccccn3)CC2)nc2c1ncn2Cc1ccc(C(F)(F)F)cc1	-20.2	0.3
O=C1CCCN1CCn1cnc2c(NCc3ccccc3)nc(NC3CCN(Cc4ccccc4)CC3)nc21	-0.7	-12.5
COc1ccc(Nc2ncc(-c3ccccc3)cn2)cc1	4.3	/
COc1ccc(CCNc2nc(Nc3cccc(N(C)C)c3)nc3cc(OC)c(OC)cc23)cc1	-8.9	61.1*	AlphaScreen intf=7.62*
COc1ccc(-c2ncc(C)c(NCCCN3CCCC3=O)n2)cn1	1.4	-13.0
CCNc1nc(NCCc2ccc(O)cc2)c2ncn(C(C)C)c2n1	8.7	-20.7
COc1cc(N2CCOCC2)ccc1Nc1cc(Nc2ccccc2C(N)=O)c(C)cn1	31.5	-0.4
COc1cc(Nc2ccnc(-c3cccc(N)c3)n2)cc(OC)c1OC	12.3	18.0
COc1ccccc1Oc1nc(N)[nH]c(=O)c1Br	7.3	/
CC(C)(C)n1cc(NC(=O)C2CC(c3c(O)ccc4ccccc34)=NO2)cn1 (centres undefined)	7.0	-10.2
Cc1cc(Nc2ccc(OCCN3CCCCC3)cc2)nc(-c2cccc(OC(F)(F)F)c2)n1	-22.9	-11.7
SMILES	ULK1 inh	ASK1 primary	others
CN(C)c1cccc(Nc2nc(NCCc3ccc(O)cc3)c3ncn(-c4ccccc4)c3n2)c1	16.2	36.8*	AlphaScreen intf=>20
CC(=O)Nc1cccc2cccc([N+](=O)[O-])c12	-8.7	/
c1cc(Nc2ccc3c(c2)OCO3)nc(Nc2ccc(N3CCOCC3)cc2)n1	-4.5	47.8*	AlphaScreen intf=>20.3
COc1ccc(-c2ccc(Nc3nccc(-c4cc(C#N)cc(N5CCOCC5)c4)n3)cc2)cn1	-3.9	-2.2
Cc1cnc(N2CCCC2CO)nc1N (centres undefined)	10.9	-0.3
N#Cc1c(N)sc(=S)c2c1CCN(Cc1ccccc1)C2	75.4*	/
O=C1CCc2cc(S(=O)(=O)N3CCCNCC3)ccc2N1	-7.8	-23.1
COc1cc(Nc2ncc(C)c(Nc3cc(OC)c(OC)c(OC)c3)n2)cc(OC)c1OC	27.7	20.2
O=C(Nc1ccc2[nH]ncc2c1)[C@@H]1CCCN1	38.2	3.4
COc1ccc(C(=O)Nc2ccc(-c3cn[nH]c3)cc2N2CCC(N(C)C)CC2)cc1	5.5	6.8
N[C@@H]1CC[C@@H](C(=O)Nc2ccc3cnccc3c2)C1	34.3	-10.0
c1cc(Nc2ccc3nc[nH]c3c2)cc(Nc2ccc(N3CCOCC3)cc2)n1	2.6	10.9
Oc1ccc(CCNc2nc(N3CCN(Cc4ccc5c(c4)OCO5)CC3)nc3c2ncn3-c2ccsc2)cc1	19.1	37.9*	AlphaScreen intf=i
COc1cc(CN2CCC(c3nc(-c4ccncc4)no3)C2)cc(OC)c1 (centres undefined)	-7.0	-4.6
c1ccc(Oc2ccc(Nc3nc(N4CCOCC4)nc4c3ncn4-c3ccsc3)cc2)cc1	2.4	23.8
CN(C)c1cccc(Nc2nc(C(=O)Nc3ccc(N4CCOCC4)cc3)cs2)c1	22.1	13.4
COc1cc2nc(Nc3cc(OC)c(OC)c(OC)c3)nc(Nc3ccc(N4CCOCC4)cc3)c2cc1OC	-20.4	47.6*	AlphaScreen intf=7.18*
c1ccc2c(-c3nccc(Nc4ccc(N5CCOCC5)cc4)n3)csc2c1	-7.5	38.1*	AlphaScreen intf=>21.8
O=C(NCCN1CCOCC1)c1cccc(-n2ncc3cc(Nc4c(F)cccc4[N+](=O)[O-])ccc32)c1	-15.1	44.0*	AlphaScreen intf=>19.2
OC[C@H]1OC([S-])[C@H](O)[C@@H](O)[C@@H]1O.[Au+] (some centres undefined)	66.4*	/
C=CCN1CCN(c2c(C)cccc2NC(=O)c2ccc(Br)o2)CC1	6.5	4.7
CC(C)(C)OC(=O)NC1CCN(c2ccnc(Nc3ccc(S(N)(=O)=O)cc3)n2)CC1	-12.2	-12.3
CN(C)c1cccc(Nc2nc(NCCc3ccc(O)cc3)c3ncn(C4CCCCC4)c3n2)c1	20.6	37.7*	AlphaScreen intf=>20
CCCNC(=O)c1cnc(NCCCN2CCCC2=O)s1	1.2	-8.4
CC(C)n1cnc2c(Nc3ccc(N4CCOCC4)cc3)nc(Nc3ccc(-n4ccnc4)cc3)nc21	67.3*	36.0*	AlphaScreen intf=>19.1
SMILES	ULK1 inh	ASK1 primary	others
COc1cc(Nc2cc(Nc3cnccn3)ncn2)cc(OC)c1OC	7.7	10.7
c1cn(-c2ccc(Nc3ncc4ccc(-c5cn[nH]c5)cc4n3)cc2)cn1	89.6*	24.6
OCCNc1nc(N2CCN(Cc3ccc4c(c3)OCO4)CC2)nc2c1ncn2C1CCCCC1	-9.8	11.8
COc1cc2nc(Nc3cccc(N(C)C)c3)nc(Nc3ccc(NC(C)=O)cc3)c2cc1OC	5.5	54.7*	AlphaScreen intf=8.66*
Cc1nc(NCc2ccco2)cc(-c2cncc(-c3ccccc3)c2)n1	-11.0	/
COc1ccc(-c2nc(C)cc(Nc3ccc(N4CCOCC4)cc3)n2)cc1	0.1	49.8*	AlphaScreen intf=i
OC1CCN(c2ccc(Nc3nccc(-c4cc(F)cc(N5CCN(C6CC6)CC5)c4)n3)cc2)CC1	54.7*	40.6*	AlphaScreen intf=>19.2
Nc1cc(C2=C3C=CN=C3C(=O)NCC2)c(O)[nH]1	71.3*	38.3*	AlphaScreen intf=>19.2
FC(F)(F)c1ccc(Cn2cnc3c(NCc4ccccc4)nc(-c4ccc(N5CCOCC5)nc4)nc32)cc1	2.0	45.2*	AlphaScreen intf=>19.9
CC(C)n1cnc2c(Nc3ccccc3)nc(Nc3ncccn3)nc21	9.9	-6.5
Cc1cc(NCCN2CCOCC2)nc(NCCN2CCOCC2)n1	5.8	-11.6
O=C(Nc1ccc2[nH]ncc2c1)C1CCCNC1 (centres undefined)	37.6	10.6
CC(C)c1nnc(NC(=O)c2ccccc2Br)s1	4.7	/
Cc1ncn(-c2ccc(Nc3ncc4cccc(-n5ccnc5)c4n3)cc2)n1	27.7	-6.0
FC(F)(F)c1ccc(Cn2cnc3c(Nc4ccc5c(c4)OCO5)nc(NC4CCN(Cc5ccccc5)CC4)nc32)cc1	15.4	46.1*	AlphaScreen intf=>20.5
FC(F)(F)c1ccc(Cn2cnc3c(Nc4ccc5c(c4)OCO5)nc(Nc4ccc(N5CCOCC5)cc4)nc32)cc1	3.1	62.1*	AlphaScreen intf=i

Compound activity (PubChem)
